Measurements reported in PubChem BioAssay.
Active and inactive are the calls of the source. The rule behind the calls is not given here.

The molecules below were run against Protein kinase 7 (PK7), Plasmodium falciparum 3D7 (PF3D7_0213400) (UniProt Q7YTF7) (assay: inhibition of Plasmodium PK7 catalytic activity – biochemical, TCAMS antimalarial set, Kinase-Glo luminescence (AID 1159587)). Details: recombinant PfPK7, Kinase-Glo ATP depletion luminescence.
Chain of Protein kinase 7 (PK7), Plasmodium falciparum 3D7 (PF3D7_0213400) (Q7YTF7 1-343): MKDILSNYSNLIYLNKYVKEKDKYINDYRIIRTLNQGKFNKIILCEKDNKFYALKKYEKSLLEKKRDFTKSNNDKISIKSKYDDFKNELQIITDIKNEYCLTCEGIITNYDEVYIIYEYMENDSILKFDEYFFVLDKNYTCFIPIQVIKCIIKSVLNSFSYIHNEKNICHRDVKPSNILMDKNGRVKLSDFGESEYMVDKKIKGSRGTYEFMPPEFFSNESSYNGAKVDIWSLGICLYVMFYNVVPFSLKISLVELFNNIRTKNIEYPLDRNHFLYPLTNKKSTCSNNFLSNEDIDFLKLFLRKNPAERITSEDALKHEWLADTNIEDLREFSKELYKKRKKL

outcome, inactive:
COc1ccc(C(C(=O)NC2CCN(C[C@H](O)c3ccnc4ccc(OC)cc34)CC2)N2CCN(Cc3ccccc3)CC2)cc1 (stereo not given in full), CS(=O)(=O)c1ccc2nc(NC(=O)c3csnn3)sc2c1, O=C(/C=C/c1ccc(Cl)c(Cl)c1)NCCCCCN1CCCN(C(=O)Nc2cccc(F)c2)CC1, Cn1ccnc1S(=O)(=O)CCNCc1ccc(-c2ccc3ncnc(Nc4ccc(OCc5cccc(F)c5)c(Cl)c4)c3c2)o1, Cc1ccccc1C1CCN(C2CCC(NC(=O)/C=C/c3cccc(F)c3)CC2)CC1 (stereo not given), Cc1nc2ccccc2c(=O)n1NCc1ccc(Cl)c(Cl)c1, CCNc1cc(C)nc(Nc2ccc(NS(=O)(=O)c3ccccc3)cc2)n1, CCCCCCCc1ccc(-c2c(C)[nH]c(C)c(Cl)c2=O)cn1, O=C(C=Cc1cn(-c2ccccc2)nc1-c1cccs1)N1CCN(c2ccncc2)CC1, O=C(Nc1ccc(C(F)(F)F)cc1)Nc1ccccc1N1CCNCC1, CCC(CC(NCCCCNC(=O)c1ccc(NC(=O)c2ccc(Cl)cc2)cc1)c1ccccc1)c1ccccc1OC (stereo not given), O=C(/C=C/c1ccc(Cl)c(Cl)c1)NCCCCCN1CCC(NC(=O)Nc2cccc(C(F)(F)F)c2)CC1, Cc1noc(C)c1-c1ccc2c(Nc3ccccc3C(C)(C)C)c(C(=O)NCc3ccc(OC(C)C)cc3)cnc2c1, FC(F)(F)c1cccc(CNCCCCCNCc2ccc(Cl)cc2)c1, C[C@@H]1CN(c2nc(NCCc3ccc(O)cc3)nc(NCc3ccccc3-c3ccc(C(F)(F)F)cc3)n2)C[C@H](C)N1
